Screens from PubChem.
FEN1 inhibitor – inhibitors of human flap endonuclease 1 | Recombinant FEN1 flap cleavage, fluorescence, 15 min | AID 588795 | Potency, µM (series often up to 114 µM), actives largely listed as inhibitors | 390,000 tested, 0.35% active; note: nearly all actives have a fitted effect of over 65% in size
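Concentration–response screening of FEN1 (10 nM): 15 min compound preincubation at room temperature, reaction started with 50 nM substrate and read at 0 and 15 min. Corrected, normalized data were fitted by a four-parameter Hill equation.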
BLM helicase inh – Bloom syndrome helicase (human) inhibition; recombinant BLM DNA unwinding, fluorescence dequenching; P54132; 350,000 tested, 0.2% active; Potency, µM (doses to about 56.1 µM), actives largely listed as inhibitors; note: nearly all actives have a fitted effect of over 35% in size
APE1 inh-1 – inhibitors of human APE1 endonuclease | Potency, µM (titrated, usually from 65.8 µM), usual class: inhibitors | recombinant APE1, TAMRA/BHQ-2 abasic DNA cleavage fluorescence | P27695 | AID 2517 | 350,000 tested, 0.35% active; note: nearly all actives have a fitted effect of over 55% in size
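Endonuclease cleavage of a quenched abasic-site DNA duplex (50 nM) by APE1 (0.75 nM) was tracked by TAMRA dequenching. Compounds were preincubated with enzyme 15 min at room temperature; data normalized to buffer-only and DMSO wells plus NSC13755 control.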
PI5P4K alpha inh – inhibitors of human PI5P4K alpha; PI5P4Kalpha enzyme, ADP-Glo luminescence, 60 min; stronger effect = lower value; max response, %; 330,000 tested, 1.2% active; active = max response of -50% or lower; inconclusive = between -30% and -50%; inactive = -30% or higher; note: value at the top dose of about 77 µM
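Enzyme plus substrate dispensed, test compounds pinned in, then ATP (5 microM final) added. After 60 min at RT, ADP-Glo reagent 1 for 45 min and reagent 2 for 30 min preceded luminescence imaging.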
RECQ1 helicase – blocks DNA unwinding by human RECQ1 | P46063 | RECQ1 DNA unwinding, red fluorescence kinetic read | Potency, µM (series often up to 57.3 µM), actives largely listed as inhibitors | 240,000 tested, 0.54% active; note: nearly all actives have a fitted effect of over 30% in size
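50 nM RECQ1T1 preincubated 15 min with compound in Tris pH 8.0 buffer with MgCl2, DTT, Tween-20 and 2.5 ug/ml poly(dI-dC); started with 200 nM TAMRA/BHQ-2 forked duplex and 2 mM ATP. Unwinding read as fluorescence (525/598 nm), two reads 2 h apart.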
GCN5L2 inh – inhibitors of human GCN5L2 histone acetyltransferase; 390,000 tested, 0.21% active; GCN5L2 HAT assay, ThioGlo1 CoA-SH fluorescence; Potency, µM (series often up to 58.9 µM), actives largely listed as inhibitors
Target sequence (Q92830 whole entry, looked up): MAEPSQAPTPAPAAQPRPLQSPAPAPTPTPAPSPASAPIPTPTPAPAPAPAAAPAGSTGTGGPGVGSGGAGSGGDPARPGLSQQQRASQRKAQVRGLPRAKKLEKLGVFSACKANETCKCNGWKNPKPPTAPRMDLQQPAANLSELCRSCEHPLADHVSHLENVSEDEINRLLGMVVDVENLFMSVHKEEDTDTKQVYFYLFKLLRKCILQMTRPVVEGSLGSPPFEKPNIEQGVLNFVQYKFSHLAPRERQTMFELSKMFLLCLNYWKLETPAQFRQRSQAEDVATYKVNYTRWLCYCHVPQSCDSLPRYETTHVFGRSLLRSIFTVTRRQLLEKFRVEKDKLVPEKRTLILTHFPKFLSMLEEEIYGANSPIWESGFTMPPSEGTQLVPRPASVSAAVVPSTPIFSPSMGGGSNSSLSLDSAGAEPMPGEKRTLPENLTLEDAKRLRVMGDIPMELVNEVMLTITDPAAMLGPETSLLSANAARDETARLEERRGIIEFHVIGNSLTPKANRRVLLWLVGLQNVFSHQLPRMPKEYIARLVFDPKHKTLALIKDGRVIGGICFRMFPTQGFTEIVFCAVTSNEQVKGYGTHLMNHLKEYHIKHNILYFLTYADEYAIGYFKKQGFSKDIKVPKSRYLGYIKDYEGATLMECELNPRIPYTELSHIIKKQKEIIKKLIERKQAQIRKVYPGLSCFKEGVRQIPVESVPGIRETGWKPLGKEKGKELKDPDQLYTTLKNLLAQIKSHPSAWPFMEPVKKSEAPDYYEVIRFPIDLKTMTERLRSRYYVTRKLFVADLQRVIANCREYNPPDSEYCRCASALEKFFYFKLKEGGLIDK
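Preincubate 20nM GCN5L2 with compound 15 min, RT → add 50uM ThioGlo1 + 75uM H3(1-25) + 70uM acetyl-CoA → read fluorescence 0 and 20 min. Primary qHTS; fluorescent artifacts likely.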
APE1 dye cs – counter-screen for APE1 inhibitors: DNA dye displacement. Potency, µM (doses to about 28.5 µM), usual class: inhibitors. DNA fluorescent dye displacement counterscreen, fluorescence. 480 tested, 7% active. AID 2564. shares compounds with APE1 inh-1;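 note: loss of thiazole orange fluorescence as the dye is displaced from duplex DNA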
EndoIV counter – Endo IV (E. coli) inhibition counter-screen; E. coli Endo IV, fluorogenic AP-site DNA cleavage; 560 tested, 4% active; Potency, µM (highest dose often 27.1 µM), usual class: inhibitors; shares compounds with APE1 inh-1
APE1 inh-2 – APE1 (human) endonuclease inhibition, confirmation | Potency, µM (titrated, usually from 57.1 µM), hits mostly inhibitors | 750 tested, 44% active | shares compounds with APE1 inh-1 | AID 2572 | purified APE1, fluorogenic abasic-site DNA cleavage; note: nearly all actives have a fitted effect of over 30% in size
APE1 FP – APE1 (human) DNA binding inhibition, fluorescence polarization; shares compounds with APE1 inh-1; APE1 binding to TAMRA-labelled double-stranded DNA, fluorescence polarization displacement; Potency, µM (titrated, usually from 28.5 µM), usual class: inhibitors; 480 tested, 7% active; AID 2573
Hits are given with their value; i = inactive; ? = inconclusive; nt = no result shown; [ ] = dose if it differs, or a comment. Most compounds without a hit are left out; they make up all but 1.5% or so of the library. Unless noted, calls come from the whole dose curve; as a rule, active = well fitted curve in the direction sought with a large enough effect; inconclusive = small, poorly fitted or top-dose-only effect, or another doubt; inactive = no such curve, though single readings can be large; an effect the other way counts as inactive or inconclusive.

SMILES	FEN1 inhibitor	BLM helicase inh	APE1 inh-1	PI5P4K alpha inh	RECQ1 helicase	GCN5L2 inh	APE1 dye cs	EndoIV counter	APE1 inh-2	APE1 FP
C1CCOC1	nt	nt	i	nt	i	nt	nt	nt	nt	nt
Oc1ccc(CNCc2ccc3c(c2)OCO3)c2cccnc12	nt	nt	i	nt	nt	i	nt	nt	nt	nt
COc1ccc(-n2c(SCC(=O)Nc3cc(C)on3)nc3ccccc3c2=O)cc1Cl	i	i	i	i	i	i	nt	nt	nt	nt
Cc1ccc(C)n1-c1ccc(C(=O)O)cc1	nt	i	14µM	nt	i	?	nt	nt	13µM	nt
CC1CCC(O)C/C1=C\C=C1/CCCC2(C)C1CCC2C(C)/C=C/C(C)C(C)C (stereo not drawn)	nt	i	i	nt	i	i	nt	nt	nt	nt
COc1cc(/C=N/Nc2ccc(C(=O)O)cc2)ccc1O	i	i	14µM	i	i	i	i	i	14µM	i
NCCCN(Cc1ccc(Cl)c(Cl)c1)c1ccccn1	i	nt	nt	nt	nt	nt	nt	nt	nt	nt
Cc1cccc(CN2CC34C=CC(CC3S2(=O)=O)O4)c1 (stereo not drawn)	i	i	i	nt	i	nt	nt	nt	nt	nt
Cn1cccc1/C=C1\SC(=Nc2ccc(O)cc2)NC1=O	i	i	i	i	i	i	nt	nt	nt	nt
C=C(C)C(=O)Nc1cccc(C2=NOC3(C2)C[C@@H](C(N)=O)N(C(=O)CCCCC)C3)c1 (stereo partly drawn)	25µM	i	?	?	25µM	i	nt	nt	40µM	nt
COc1ccc(NC(=O)CSc2ccc(-c3ccco3)nn2)cc1	i	i	i	?	nt	i	nt	nt	nt	nt
CCn1cc(C(=O)NCc2ccco2)c(=O)c2cc(F)c(N3CCN(C(=O)c4ccco4)CC3)cc21	i	i	?	?	i	i	nt	nt	?	nt
C=C1C=C(C(F)F)n2ncc(C(=O)N3CCc4ccccc4C3)c2N1	i	nt	nt	nt	nt	nt	nt	nt	nt	nt
Clc1ccc(-c2nnc3sc(-c4ccco4)nn23)c(Cl)c1	nt	i	i	nt	i	i	nt	nt	nt	nt
O=S(=O)(NCCCCNS(=O)(=O)c1cccc2cccnc12)c1cccc2cccnc12	i	nt	nt	nt	nt	nt	nt	nt	nt	nt
COc1cccc(Nc2ccc3cc(S(=O)(=O)N4CCC(C)CC4)ccc3n2)c1	i	i	nt	nt	nt	i	nt	nt	nt	nt
O=C(CCO)c1ccc(O)cc1	22µM	25µM	1.6µM	-65	25µM	i	i	?	1.3µM	i
O=C(/C=C/c1ccccc1)c1cc(Br)ccc(=O)c1O	?	i	?	i	32µM	i	?	i	?	?
NN1C(=O)/C(=C\c2ccco2)SC1=S	i	?	14µM	i	?	i	i	i	?	i
Cc1cc2c(cc1C)N[C@]1(C[C@H]3CCCC(=O)N4CC[C@@H](C1)[C@@H]34)C(=NCc1ccccc1)N2	i	nt	nt	nt	nt	nt	nt	nt	nt	nt
CCN1/C(=C/C=C/c2oc3ccc4ccccc4c3[n+]2CC)Oc2ccc3ccccc3c21	?	i	25µM	-74	i	i	i	3.2µM	8.9µM	i
CCN(CC)c1ccc(C(=C2C=CC(=[N+](CC)Cc3cccc(S(=O)(=O)[O-])c3)C=C2)c2ccc(N(CC)Cc3cccc(S(=O)(=O)O)c3)cc2)cc1	nt	25µM	?	nt	4µM	10µM	?	28µM	22µM	25µM
O=C1CCCc2[nH]c(=O)c(C(=O)NCc3ccccc3)cc21	i	nt	nt	nt	nt	nt	nt	nt	nt	nt
Cc1cc(NC(=O)CSCc2ccc([N+](=O)[O-])cc2)no1	i	i	i	i	i	i	nt	nt	nt	nt
CC[C@H](CC[C@@H](C)[C@H]1CC[C@H]2[C@@H]3CC=C4C[C@@H](O)CC[C@]4(C)[C@H]3CC[C@]12C)C(C)C	nt	nt	i	nt	nt	nt	nt	nt	nt	nt
SMILES	FEN1 inhibitor	BLM helicase inh	APE1 inh-1	PI5P4K alpha inh	RECQ1 helicase	GCN5L2 inh	APE1 dye cs	EndoIV counter	APE1 inh-2	APE1 FP
S=c1[nH]nc(-c2cc(-c3ccccc3)n[nH]2)n1/N=C/c1ccc(Cl)c(Cl)c1	?	i	i	i	i	i	nt	nt	40µM	nt
CC[C@@]1([C@@H]2O[C@@H]([C@H]3O[C@@](O)(CO)[C@H](C)C[C@@H]3C)C[C@@H]2C)CC[C@H]([C@]2(C)CC[C@]3(C[C@H](O)[C@@H](C)[C@@H]([C@@H](C)[C@@H](OC)[C@H](C)C(=O)O)O3)O2)O1 (stereo in doubt)	nt	nt	i	nt	nt	nt	nt	nt	nt	nt
CO[C@H]1C[C@H](O[C@@H]2/C(C)=C/C[C@@H]3C[C@@H](C[C@]4(CC[C@H](C)[C@@H](C5CCCCC5)O4)O3)OC(=O)[C@@H]3C=C(C)/C(=N/O)[C@H]4OC/C(=C\C=C\[C@@H]2C)[C@]43O)O[C@@H](C)[C@@H]1O	nt	nt	i	nt	nt	nt	nt	nt	nt	nt
COc1ccc(-c2cn3cccnc3n2)cc1NC(=O)c1ccc(Br)o1	?	i	i	nt	?	i	nt	nt	i	nt
CCOc1cc(/C=C2/C(=O)ON=C2C)ccc1OCc1ccccc1	i	i	i	i	i	i	nt	nt	nt	nt
COc1ccc(OC)c(/C(C)=N/Nc2ccc(C(=O)O)cc2)c1	i	i	28µM	i	i	i	i	i	?	i
O=C[C@H](O)[C@@H](O)[C@@H](O)[C@H](O)CO	nt	nt	i	nt	nt	nt	nt	nt	nt	nt
